From PubChem BioAssay
Measured potencies and affinities stand elsewhere. Results filed as inconclusive are left out. The source made the active and inactive calls.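 How the source made its calls, unless noted: active means a fitted half-maximal concentration no higher than twice the top valid tested dose, with signal falling as cells die; inconclusive means flat curve between -70% and -30%, or poor fit; inactive means the rest, including signal rising instead of falling.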

Assays:
[1] = Cryptococcus neoformans growth inhibition, dose response, Alamar Blue, cherry-picks (AID 686998;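 active means falling signal with fitted half-maximal potency no higher than twice the top valid tested dose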)
[2] = inducers of Cryptococcus neoformans cell lysis, dose response, AK release luminescence, cherry-picks (AID 687000;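 active means fitted dose curve reaches 40% lysis signal rise at or below the highest valid concentration tested for that sample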;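 further: luminescent detection of adenylate kinase leaking from lysed yeast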)
[3] = HepG2 cell cytotoxicity, dose response, cytotoxicity control, cherry-picks, set 2 (AID 687002;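 active means a dose-response fit showing signal loss, with half-maximal concentration no higher than twice the top tested dose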)
[4] = HeLa cell cytotoxicity, dose response, cytotoxicity control, ATP luminescence, cherry-pick samples (AID 687004)

Measured: outcome

C[C@H]1CN([C@@H](C)CO)C(=O)c2cc(C#Cc3ccccn3)cnc2O[C@H]1CN(C)Cc1ccncc1
inactive: all assays above

COCCNC(=O)C[C@H]1CC[C@@H]2[C@H](COC[C@H](O)CN2S(=O)(=O)c2ccccc2C)O1
inactive: all assays above

Cc1cccc(N2CCN(C(=O)C3CCC(=O)N3C(C)C)CC2C)c1 (stereo unspecified)
inactive: all assays above

COC(=O)N(C)C[C@H]1OCc2cn(nn2)CCCC(=O)N([C@@H](C)CO)C[C@@H]1C
inactive: all assays above

C[C@@H]1CCCCO[C@H](CN(C)Cc2ccncc2)[C@@H](C)CN([C@H](C)CO)C(=O)c2cc(N(C)C)ccc2O1
inactive: all assays above

CO[C@@H]1CC[C@@H]2CCOc3c(C#N)cccc3C(=O)N(C)C[C@H](c3ccccc3)CC(=O)N(C)C[C@@H]1O2
inactive: all assays above

Cc1noc(C)c1S(=O)(=O)Nc1ccc2c(c1)C(=O)N([C@H](C)CO)C[C@@H](C)[C@H](CN(C)Cc1ccccc1)OCCCC[C@H](C)O2
inactive: all assays above

Cc1ccc(C2=NN(C(=O)c3ccc(Br)o3)C(c3ccc(C)cc3)C2)cc1 (stereo unspecified)
inactive: all assays above

Cc1cccc(C)c1NC(=O)CN1CCN(C(=O)CNC(=O)c2ccc(N3CCCC3=O)cc2)CC1
inactive: all assays above

CNC(=O)C[C@@H]1CC[C@@H]2[C@H](COC[C@H](O)CN2S(=O)(=O)c2cccc(Cl)c2)O1
inactive: all assays above

COc1ccc(C#Cc2ccc3c(c2)O[C@H](CN(C)C(=O)Nc2cccc(OC)c2)[C@H](C)CN([C@@H](C)CO)S3(=O)=O)cc1
inactive: all assays above

CC(C)NC(=O)Nc1ccc2c(c1)CC(=O)N([C@@H](C)CO)C[C@H](C)[C@H](CN(C)Cc1ccc3c(c1)OCO3)O2
inactive: all assays above

CC(=O)NC[C@@H]1[C@@H](c2ccc(C3=CCCC3)cc2)[C@@H](CO)N1C(=O)NC(C)C
inactive: all assays above

CCC(=O)N[C@H]1C=C[C@@H](CC(=O)OC)O[C@@H]1CO
inactive: all assays above

C[C@@H]1CN([C@@H](C)CO)C(=O)c2cc(NS(=O)(=O)c3ccccc3)ccc2O[C@H]1CN(C)C(=O)NC1CCCCC1
inactive: all assays above

O=C([C@H]1[C@H](CO)[C@H]2Cn3c(cccc3=O)[C@H]2N1CCC(F)(F)F)N1CCCCC1
inactive: all assays above

C[C@H](CO)N1C[C@H](C)[C@H](CN(C)Cc2ccncc2)Oc2ccc(NC(=O)CCC(F)(F)F)cc2C1=O
inactive: all assays above

O=C(C[C@H]1C[C@H]2c3cc(NC(=O)C4CCC4)ccc3O[C@H]2[C@@H](CO)O1)NCc1cccc(F)c1
inactive: all assays above

C[C@H](CO)N1C[C@H](C)[C@@H](CN(C)C(=O)c2cccc(F)c2)Oc2cc(-c3cncnc3)ccc2S1(=O)=O
inactive: all assays above

Cc1noc(C)c1S(=O)(=O)N(C)C[C@H]1OCCCC[C@@H](C)Oc2ccc(NC(=O)CCCCCC(=O)Nc3ccccc3N)cc2C(=O)N([C@@H](C)CO)C[C@@H]1C
inactive: all assays above

CC=Cc1ccc2n(c1=O)C[C@H]1[C@H](CO)[C@@H](C(=O)N3CCOCC3)N(CC3CC3)[C@@H]21 (mixture of isomers)
inactive: all assays above

N#Cc1ccc(C23CC4(C2)[C@H](CN(Cc2ccc(-c5ccccc5)cc2)[C@@H]4c2ccccc2)C3c2ccc(C(F)(F)F)cc2)cc1 (stereo partly specified)
inactive: all assays above

Cc1ccc(S(=O)(=O)N[C@@H]2CCCN(Cc3cccc(OCCO)c3)C2)cc1
inactive: all assays above

CC(C)NC(=O)Nc1cccc2c1O[C@H](CN(C)C)[C@H](C)CN([C@@H](C)CO)C2=O
inactive: all assays above

O=C(C[C@H]1C[C@@H]2c3cc(NC(=O)c4cccnc4)ccc3O[C@@H]2[C@@H](CO)O1)NCCc1ccccc1
inactive: all assays above

Cc1ccc(N(C(=O)C2CCC(=O)N2)C2(C(=O)NC3CCCCC3)CCCCC2)cc1 (stereo unspecified)
inactive: all assays above

O=C(c1cccnc1)N1CCC(Oc2ccc(C(=O)N3CCCC(O)C3)cc2)CC1 (stereo unspecified)
inactive: all assays above

C[C@H]1CN([C@@H](C)CO)C(=O)Cc2cc(NC(=O)Nc3ccccc3)ccc2O[C@H]1CN(C)C(=O)Nc1ccc2c(c1)OCO2
inactive: all assays above

COc1ccc(-n2ncc3c(SCC(=O)NNC(C)=O)ncnc32)cc1
inactive: all assays above

C[C@H](CO)N1C[C@H](C)[C@@H](CN(C)Cc2ccncc2)OCCCC[C@H](C)Oc2ccc(NC(=O)NC3CCCCC3)cc2C1=O
inactive: all assays above

C[C@H](CO)N1C[C@H](C)[C@H](CN(C)Cc2cccc(C(F)(F)F)c2)OCc2cnnn2CCCC1=O
inactive: all assays above

C[C@@H]1CCCCO[C@@H](CN(C)Cc2ccncc2)[C@@H](C)CN([C@@H](C)CO)C(=O)c2cc(NC(=O)c3ccncc3)ccc2O1
inactive: all assays above

CCC(=O)N1[C@@H]2Cn3c(cccc3=O)[C@H]1[C@@H](C(=O)NCc1ccccc1)[C@@H]2CO
inactive: all assays above

CCCNC(=O)N(C)C[C@@H]1Oc2ncc(C#CC3CCCCC3)cc2C(=O)N([C@H](C)CO)C[C@@H]1C
inactive: all assays above

Cc1ccc(S(=O)(=O)N2C[C@@H](O)COC[C@@H]3O[C@H](CC(=O)NCc4ccc5c(c4)OCO5)CC[C@H]32)cc1
inactive: all assays above

Cc1ccc(S(=O)(=O)N(C)C[C@@H]2Oc3ncc(Br)cc3C(=O)N([C@@H](C)CO)C[C@H]2C)cc1
inactive: all assays above

COc1ccc(-c2cnc3c(c2)C(=O)N([C@@H](C)CO)C[C@@H](C)[C@@H](CN(C)S(C)(=O)=O)O3)cc1
inactive: all assays above

CCCNC(=O)Nc1ccc2c(c1)C(=O)N(C)C[C@H](OC)[C@@H](C)CN(Cc1cccnc1)[C@H](C)CO2
inactive: all assays above

COc1ccc(S(=O)(=O)Nc2ccc3c(c2)C(=O)N([C@@H](C)CO)C[C@H](C)[C@@H](CN(C)C)OCCCC[C@H](C)O3)cc1
inactive: all assays above

CO[C@H]1CN(C)C(=O)c2ccc(NC(C)=O)cc2OC[C@H](C)N(C(=O)c2ccncc2)C[C@@H]1C
inactive: all assays above

Cc1cccc(C)c1NC(=O)C(CCc1ccccc1)N1CCN(CCN(C)C)CC1 (stereo unspecified)
inactive: all assays above

C[C@@H]1CN([C@@H](C)CO)C(=O)c2cc(NS(=O)(=O)c3cn(C)cn3)ccc2O[C@@H](C)CCCCO[C@H]1CN(C)C
inactive: all assays above

C[C@@H]1CN([C@H](C)CO)C(=O)c2cc(NS(=O)(=O)c3ccccc3)ccc2O[C@H]1CN(C)C(=O)NC1CCCCC1
inactive: all assays above

COc1cccc(S(=O)(=O)N(C)C[C@H]2OCc3cnnn3CCCC(=O)N([C@H](C)CO)C[C@H]2C)c1
inactive: all assays above

C[C@@H]1CN([C@@H](C)CO)C(=O)CCCn2cc(nn2)CO[C@@H]1CN(C)C(=O)CCCN(C)C
inactive: all assays above

CO[C@@H]1CN(C)C(=O)c2ccc(NC(=O)C3CC3)cc2OC[C@H](C)N(C(=O)c2ccncc2)C[C@H]1C
inactive: all assays above

Cc1cccc(C)c1NC(=O)CN1CCCC1
inactive: all assays above

C[C@H](O)C#Cc1ccc2c(c1)O[C@H](CN(C)C(=O)C1CCCCC1)[C@H](C)CN([C@@H](C)CO)S2(=O)=O
inactive: all assays above

C[C@H]1CN([C@@H](C)CO)S(=O)(=O)c2ccc(C#Cc3cccc(F)c3)cc2O[C@@H]1CN(C)C
inactive: all assays above

Cc1noc(C)c1NC(=O)Nc1cccc2c1O[C@H](CN(C)S(=O)(=O)c1cn(C)cn1)[C@H](C)CN([C@H](C)CO)C2=O
inactive: all assays above

C[C@@H]1CCCCO[C@@H](CN(C)CC2CCCCC2)[C@@H](C)CN([C@@H](C)CO)C(=O)c2cc(NS(=O)(=O)c3ccccc3)ccc2O1
inactive: all assays above

Cc1ccc(NC(=O)C2(C)CCN2C(=O)CCC2CCCC2)cc1C (stereo unspecified)
inactive: all assays above

C[C@@H]1CN([C@@H](C)CO)C(=O)CCCn2nncc2CO[C@H]1CN(C)Cc1cccc(C(F)(F)F)c1
inactive: all assays above

COC(=O)N(C)C[C@H]1OCc2cn(nn2)CCCC(=O)N([C@H](C)CO)C[C@@H]1C
inactive: all assays above
